# Screening data deposited in PubChem by several laboratories.
# aSyn 5UTR inh – MLPCN primary screen, SNCA 5' untranslated region; alpha-synuclein 5'UTR reporter, inhibitor activity; inhibition, % (tested at 7.5 µM); 0.82% of 300,000 active; AID 1813, 2009; in the data active means inhibition above about 60%;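 further: H4 neuroglioblastoma cells stably carrying SNCA 5'UTR luciferase fusion; 0% = DMSO wells and 100% = positive control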
# HSP90 inh – HSP90 inhibitors, primary screen, cell lysate, luminescence | Rabbit reticulocyte lysate, luciferase refolding luminescence, 3 h | inhibition, % at 5.6 µM | 0.91% of 290,000 active | AID 1789, 2009;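 active means inhibition above the screen-wide mean plus 3 SD, computed separately per campaign, cut at about 16% in these data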;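 further: 0% = DMSO wells and 100% = 60 µM geldanamycin wells; inhibitors lower the luminescence because luciferase stays unfolded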
# TWEAK-Fn14 inh – inhibitors of TWEAK-Fn14 signaling, primary screen, luciferase reporter cells, uHTS; TWEAK-stimulated Fn14 reporter cells, luciferase luminescence, 8 h; inhibition, % at 10 µM; AID 1159606, 2016; 2% of 360,000 active; in the data active means inhibition above about 50%
# TROY NFkB inh – inhibitors of TROY-driven NF-kB signaling, primary screen, Q293 LMP1-TROYcd cells, NF-kB luciferase, uHTS; Q293 LMP1-TROYcd NF-kB luciferase reporter, 4 h; AID 1347056, 2019; inhibition, % at 10 µM; 0.98% of 360,000 active;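 active means compounds whose plate-normalised and pattern-corrected inhibition of the luciferase reporter signal at the single screening dose is 50% or more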
# C8 TRAIL sens – viability loss with TRAIL in NB7+C8 cells, primary screen, TRAIL sensitizer project, cell-based, ATPlite luminescence. inhibition (viability loss, TRAIL sensitization), % at 10 µM. 1% of 360,000 active. AID 624354, 2012;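 active means compounds causing at least 50% loss of cell viability in the single-dose screen, relative to plate controls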
# HIF-2a block – HIF-2a reporter inhibitors, primary screen, luminescence, 786-0 RCC cells; 786-0 RCC cells HIF-2a reporter, luciferase luminescence, overnight; inhibition, % at 18.8 µM; 0.72% of 360,000 active; AID 624352, 2012;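 active means inhibition of the luminescence signal of 40% or more relative to plate controls, in a single-dose primary screen at 18.75 µM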
# HSP90 confirm – HSP90 inhibitors, confirmation, cell lysate, luminescence | shares compounds with HSP90 inh | rabbit reticulocyte lysate, luciferase refolding luminescence, 3 h | inhibition, % at 5.9 µM | 64% of 2,300 active; in the data active means inhibition above about 18%;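 further: 0% = vehicle wells and 100% = reference inhibitor wells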
# FLuc counter – firefly luciferase inhibitors, HSP90 counter-screen, confirmation, artefact control for HSP90 inhibitor project, biochemical, luminescence, triplicate; purified native firefly luciferase; inhibition, % at 5.9 µM; shares compounds with HSP90 inh; 48% of 2,300 active;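 active means inhibition above the mean inhibition of all tested sample wells plus 3 SD, cut at about 10% in these data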;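 further: 0% = DMSO with luciferase and 100% = wells lacking luciferase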
# Mdm2-MdmX confirm – retested Mdm2-MdmX interaction blockers, confirmation, cell-based, luminescence, single concentration, set 2. inhibition, % at 8 µM. SaOS-2 split-luciferase Mdm2/MdmX complementation. shares compounds with HIF-2a block. 99% of 740 active;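 active means mean inhibition of the luminescence signal across two replicates at or above 26 percent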
# Target sequence (O15151 whole entry, looked up): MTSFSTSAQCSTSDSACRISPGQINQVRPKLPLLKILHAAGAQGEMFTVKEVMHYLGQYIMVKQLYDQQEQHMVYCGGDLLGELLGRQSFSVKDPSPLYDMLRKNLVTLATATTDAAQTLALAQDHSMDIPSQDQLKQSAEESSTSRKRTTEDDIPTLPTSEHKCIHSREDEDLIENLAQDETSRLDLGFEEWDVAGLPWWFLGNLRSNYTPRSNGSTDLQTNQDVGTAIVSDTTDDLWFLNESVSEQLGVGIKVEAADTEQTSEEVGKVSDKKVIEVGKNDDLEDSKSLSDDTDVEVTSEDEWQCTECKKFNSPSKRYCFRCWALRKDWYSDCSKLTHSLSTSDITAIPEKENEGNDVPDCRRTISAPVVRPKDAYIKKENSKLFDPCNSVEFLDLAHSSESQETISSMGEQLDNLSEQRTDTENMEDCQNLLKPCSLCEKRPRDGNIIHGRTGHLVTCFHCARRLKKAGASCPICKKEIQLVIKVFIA
# Target sequence (Q00987 whole entry, looked up): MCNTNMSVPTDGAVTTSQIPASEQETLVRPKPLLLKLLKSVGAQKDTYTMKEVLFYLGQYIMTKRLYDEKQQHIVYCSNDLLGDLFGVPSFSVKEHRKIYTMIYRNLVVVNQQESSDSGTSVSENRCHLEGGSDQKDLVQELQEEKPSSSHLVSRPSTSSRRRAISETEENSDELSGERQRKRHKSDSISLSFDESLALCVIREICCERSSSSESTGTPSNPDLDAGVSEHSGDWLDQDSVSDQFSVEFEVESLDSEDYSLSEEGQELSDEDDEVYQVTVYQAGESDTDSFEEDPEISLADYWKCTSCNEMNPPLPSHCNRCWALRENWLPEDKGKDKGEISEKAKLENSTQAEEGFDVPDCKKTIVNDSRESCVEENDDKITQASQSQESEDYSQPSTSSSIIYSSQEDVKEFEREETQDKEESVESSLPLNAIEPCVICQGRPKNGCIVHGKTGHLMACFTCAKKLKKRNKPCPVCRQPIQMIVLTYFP
# HIF-2a conf – HIF-2a reporter inhibitor retest, confirmation, luminescence, 786-0 RCC cells; shares compounds with HIF-2a block; HIF-2a luciferase reporter luminescence, overnight; 56% of 1,800 active; AID 651580, 2012; inhibition, % at 18.8 µM;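 active means mean inhibition across four replicates of at least 40 percent at the single tested concentration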
# HIF-1a counter – HIF-1a luciferase reporter signal reduction – MiaPaCa-2 cells, single concentration, counter-screen for HIF-2a inhibitor project, confirmation | inhibition, % at 18.8 µM | shares compounds with HIF-2a block | MiaPaCa-2 HIF-1a luciferase reporter, desferoxamine, overnight | 72% of 1,800 active;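 active means mean inhibition of the reporter signal across four replicates at the single tested dose of 50% or more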
# Active calls of the source: *; ? = inconclusive; · = not tested or not shown. A selection: hits, their analogues and other compounds. The true share with any hit is near 3.9%.
SMILES,aSyn 5UTR inh,HSP90 inh,TWEAK-Fn14 inh,TROY NFkB inh,C8 TRAIL sens,HIF-2a block,HIF-2a conf,HIF-1a counter,others
Clc1cccc(-c2nc(-c3ccccn3)no2)c1,93.3*,57.4*,97.2*,69.8*,77.3*,52.9*,71.8*,64.6*,HSP90 confirm=81.9*;FLuc counter=75.7*
Cc1ccc(C(=O)n2c(N)nc3ccccc32)cc1,81.1*,59.7*,99.3*,72.8*,95.2*,42.4*,68.7*,87.2*,HSP90 confirm=88.7*;FLuc counter=83.0*
COc1cc(/C=N/O)ccc1OCc1ccc(C(=O)O)cc1,115.9*,76.0*,17.1,-49.9,71.5*,89.1*,90.4*,-73.9,HSP90 confirm=84.9*;FLuc counter=79.9*
Cc1ccc(Cl)c(NC(=O)COC(=O)c2ccccc2C(=O)c2ccc(Cl)c([N+](=O)[O-])c2)c1Cl,-5.7,3.8,100.2*,64.7*,5.5,97.2*,3.9,107.5*,
CSCCC(C(=O)Nc1c(C)cccc1C)N(Cc1ccccc1)Cc1ccccc1 (stereo not drawn),·,·,21.9,4.0,19.9,-11.5,·,·,
Cc1cc(=O)[nH]c(N=N/C(=N/Nc2ccc(O)cc2)c2ccccc2)n1,-100.2,1.0,-51.9,-80.3,-0.1,-100.2,·,·,
COc1cccc(/C=N/NC(=S)Nc2cccnc2)c1,-60.0,-0.9,-23.1,-24.0,21.8,-188.1,·,·,
CC(CCCC(C)(C)O)NC(=O)c1cc(COc2ccc3ncccc3c2)on1 (stereo not drawn),-6.0,4.2,22.6,16.8,14.0,10.7,·,·,
CCOc1ccccc1NC(=O)N1CCC(C(=O)c2ccc(F)cc2)CC1,15.2,-2.3,-21.2,-14.8,0.6,41.4*,-6.0,24.2,
COc1cc(NCCCC(C)N)c2ncccc2c1 (stereo not drawn),9.2,23.1*,25.3,-10.0,17.8,83.8*,18.9,90.1*,HSP90 confirm=5.0;FLuc counter=-6.2
NC(=S)N/N=C/c1ccccc1,17.7,4.8,9.2,-4.4,-3.8,12.6,·,·,
CCNC(=O)C1(C)CCCN1C(=O)c1cc(C)on1 (stereo not drawn),·,·,9.3,7.5,1.2,3.2,·,·,
Cc1ccc(CN2C(=O)CSCC2(C)C(=O)NCc2ccccc2)cc1 (stereo not drawn),·,·,·,·,14.7,11.6,·,·,
COc1cc(N=Nc2c(O)c3ccccc3[nH]c2=O)c(OC)cc1N=Nc1ccccc1,34.1,11.1,1.1,36.1,-2.6,6.7,·,·,HSP90 confirm=2.2;FLuc counter=-13.7
O=C(Nc1ccncc1)c1ccc(Cl)c(S(=O)(=O)N2CCc3ccccc32)c1,-24.5,·,77.8*,46.2,16.8,49.9*,-7.1,7.7,
Cc1ccc(C2C(=O)c3ccccc3C2=O)cc1,0.5,-2.5,9.7,-8.6,-4.8,2.4,·,·,
Cc1ccc(-c2nc(-c3ccccn3)no2)cc1,99.3*,93.6*,106.1*,86.5*,91.9*,86.8*,94.7*,93.9*,HSP90 confirm=97.7*;FLuc counter=93.9*;Mdm2-MdmX confirm=95.5*
Nc1ncnc2c1c(-c1ccc(Oc3ccccc3)cc1)cn2C1CCCC1,·,·,7.8,17.1,24.0,67.0*,54.7*,64.7*,
O=S(=O)(c1ccc(Cl)cc1)c1snnc1-c1ccccc1,116.1*,-2.3,88.5*,49.1,23.9,58.0*,62.5*,102.7*,Mdm2-MdmX confirm=103.2*
Cn1cccc1C(=O)Nc1ccc(Cl)c(S(=O)(=O)N2CCCCC2)c1,·,·,11.3,1.1,9.3,-1.9,·,·,
CCCCN(C(=O)COc1ccc(F)cc1)c1c(N)n(CC(C)C)c(=O)[nH]c1=O,·,·,5.6,-3.9,9.4,8.1,·,·,
CSc1ncccc1C(=O)OCC(=O)NCCc1ccccc1,·,·,-8.4,-17.0,-1.7,-1.4,·,·,
Cc1ccc2c(c1)Oc1ccc(NC(=O)CCl)cc1C(=O)N2,-29.5,4.4,46.0,-14.0,22.3,77.4*,72.3*,102.7*,Mdm2-MdmX confirm=103.2*
CCCC(=O)NC(c1ccccc1)c1ccc2cccnc2c1O (stereo not drawn),65.4*,20.5*,12.6,12.3,-23.7,6.5,·,·,HSP90 confirm=18.4*;FLuc counter=-2.8;Mdm2-MdmX confirm=80.2*
COc1ccc(CNC(=O)c2nc(S(=O)(=O)Cc3ccccc3)ncc2Cl)cc1,?,-1.1,72.8*,59.2*,30.9,90.7*,63.0*,35.5,
SMILES,aSyn 5UTR inh,HSP90 inh,TWEAK-Fn14 inh,TROY NFkB inh,C8 TRAIL sens,HIF-2a block,HIF-2a conf,HIF-1a counter,others
Nc1nc(N)c2[nH]cnc2n1,-19.2,·,·,·,·,·,·,·,
CS(=O)(=O)N(CC(=O)N/N=C/c1cccc2c1OCCO2)c1ccccc1Br,4.3,-1.1,-13.2,-6.7,6.3,15.7,·,·,
Nc1[nH]c(C(=O)c2ccccc2)c(-c2ccccc2C(F)(F)F)c1C(=O)NCCc1c[nH]c2ccccc12,·,·,20.1,16.5,11.6,-50.5,·,·,
Cn1nc([N+](=O)[O-])nc1Sc1nnc(-c2ccccc2)o1,91.9*,-0.3,68.6*,-4.8,0.5,30.9,·,·,Mdm2-MdmX confirm=75.2*
CC(C1SC(=S)NC1=O)C1SC(=S)NC1=O (stereo not drawn),·,·,9.1,1.6,-17.9,0.3,·,·,
COC(=O)CCC1(C(N)=O)CCC(=O)c2ccccc21 (stereo not drawn),·,·,3.7,13.5,4.2,2.2,·,·,
C#CCOCCOCCOCCNc1nc(N2CCN(C(=O)[C@H](Cc3cc4ccccc4[nH]3)n3cc([C@@H](N)C(C)CC)nn3)CC2)nc(N2CCN(C(=O)[C@H](CCCCN)n3cc([C@@H](N)CO)nn3)CC2)n1 (stereo partly drawn),13.6,12.1,·,·,·,·,·,·,
CCOc1ccc(C(=O)Nc2cccc(C(=O)O)c2C)cc1Cl,-35.9,88.2*,68.2*,-14.8,7.9,54.2*,54.4*,13.3,HSP90 confirm=92.1*;FLuc counter=68.5*
Cc1nccn1CC(=O)c1ccccc1,·,·,-13.8,2.4,-12.8,7.2,·,·,
CC(C)C[C@@H](CN1CCC[C@H]1CN1C(=O)C(=O)NC[C@@H]1Cc1ccc(O)cc1)N1C[C@H](Cc2ccccc2)N(CC2CCCCCC2)C(=O)C1=O,·,·,4.4,5.0,-11.1,-4.2,·,·,
